Screens (PubChem BioAssay)
BoNT-A LC inh2 – blocks Botulinum neurotoxin A light chain protease. inhibition, % at 10 µM. 360,000 tested, 0.17% active. AID 588499. multiplex microsphere protease substrate cleavage, flow cytometry
BoNT F protease – inhibitors of Botulinum neurotoxin F light chain protease; Multiplex microsphere protease cleavage assay, flow cytometry; inhibition, % at 10 µM; 360,000 tested, 0.22% active; AID 588497; in the data active means inhibition above about 35%, passing the limit was not always enough; inconclusive means no clear call, values can overlap the other calls
Anthrax LF prot – inhibitors of Bacillus anthracis lethal factor protease; 360,000 tested, 0.12% active; inhibition, % at 10 µM; P15917; multiplex microsphere protease cleavage assay, LF
PfHsp40 rescue – restores yeast growth despite PfHsp40 toxicity. AID 504582. S. cerevisiae expressing PfHsp40, growth rescue, ATP luminescence. 340,000 tested, 0.68% active. growth rescue, % at 12.5 µM; in the data active means growth rescue above about 28%, passing the limit was not always enough; inconclusive means no clear call, values can overlap the other calls;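 further: yeast W303a lacking pdr1 and pdr3 grown in galactose medium; growth measured after three days at 30 °C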
Autofluor counter – counter-screen for toxin protease inhibitors: compound fluorescence. fluorescence intensity (test concentration not listed). 360,000 tested, 3.1% active. compound autofluorescence counterscreen, microsphere flow cytometry; stronger effect = higher value. AID 624483; in the data active means fluorescence intensity above about 16000; inconclusive means no clear call, values can overlap the other calls
MazF activator – increases E. coli MazEF RNase cleavage of RNA | FAM/BHQ RNA-DNA oligo cleavage fluorescence, 5 h | activation, % at 20 µM | 350,000 tested, 0.32% active; in the data active means activation above about 50%
Target sequence (P0AE70 whole entry, looked up): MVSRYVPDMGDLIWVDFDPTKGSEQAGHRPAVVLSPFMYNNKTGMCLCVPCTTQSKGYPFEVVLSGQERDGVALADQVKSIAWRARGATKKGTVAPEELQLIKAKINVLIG
A number is an active result; . = inactive; ? = inconclusive; / = no result shown. In the library only some 4.3% were active in any assay of this set; here they are far more common. Unless noted, no stated cut-off is given here; in the data, active means inhibition above about 30%; inconclusive means no clear call, values can overlap the other calls; inactive means below that.

SMILES	BoNT-A LC inh2	BoNT F protease	Anthrax LF prot	PfHsp40 rescue	Autofluor counter	MazF activator
Cc1c(C(=O)O)sc(S(=O)(=O)N2CCN(C(=O)CCc3ccccc3)CC2)c1C(=O)O	.	.	.	.	.	.
CN1C(=O)c2ccc(Oc3ccccc3)cc2C1=O	.	?	.	.	.	.
Cc1ccc(NC(=S)NCCCN2CCOCC2)cc1C	.	.	.	.	.	.
CN(C)CCCNC(=O)c1ccccn1	.	.	.	.	16671	.
N#Cc1ccc(-c2nc3cc(Cl)ccc3c(=O)n2O)cc1	.	.	.	136	.	.
COc1ccccc1NC(=O)CN1CCC(c2nc3ccc(C)cc3[nH]2)CC1	.	.	.	.	.	.
CCN(CC)C(=O)C1CCCN(C/C(C)=C/c2ccccc2)C1 (stereo unspecified)	.	.	.	.	.	.
COC(=O)C1CCN(C2CC(=O)N(c3cc(C)cc(C)c3)C2=O)CC1 (stereo unspecified)	.	.	.	45.4	.	.
Cc1cc(C)c(C#N)c(N2CCN(C(=O)C3COc4ccccc4O3)CC2)n1 (stereo unspecified)	.	.	.	.	.	.
C[C@H](CO)N1C[C@H](C)[C@@H](CN(C)C)Oc2c(NS(=O)(=O)c3ccccc3)cccc2C1=O	.	.	.	.	.	.
CCN(CC)S(=O)(=O)c1ccc2c(c1)nc(SCC(=O)N(C)C1CCS(=O)(=O)C1)n2CC (stereo unspecified)	.	.	.	.	.	.
CS(=O)(=O)NC1c2cccc3cccc(c23)C1N1CCOCC1 (stereo unspecified)	.	.	.	.	.	.
O=C(COC(=O)/C=C/c1ccccc1Cl)NC(=O)NCc1ccccc1	.	.	.	.	.	.
Cc1ccc2c(c1)CCCN2C(=O)c1cccs1	.	.	.	.	20191	.
CCc1ccc(S(=O)(=O)/N=C2/C=C(Sc3ncn[nH]3)C(=O)c3ccccc32)cc1	.	.	.	179	.	.
CCOC(=O)N1CCN(C(=O)c2cccc(-n3c(=S)[nH]c4cc(Cl)ccc4c3=O)c2)CC1	.	.	.	.	20777	.
C=C(C)C(C)(C#CCN1CCCC1)OC(C)=O (stereo unspecified)	.	.	.	.	18876	.
CCOC(=O)C1=C(C)N(c2ccccc2)C(=O)/C1=C\c1cccs1	.	.	.	.	.	.
CCOC(=O)c1sc(NC(=O)c2ccc(S(=O)(=O)N3CCCCCC3)cc2)nc1-c1ccccc1	.	.	.	50	.	.
C(=C\c1ccccc1)/C=N/n1cnnc1	.	.	.	.	24268	.
O=C1CSc2ccccc2N1Cc1ccc(F)cc1	.	.	.	.	21142	.
CCOC(=O)C1(CCOc2ccccc2)CCN(Cc2ccc(F)c(OC)c2)CC1	.	40	.	.	.	.
O=C(c1cccs1)N1CCc2ccccc21	.	.	.	.	21871	.
COc1ccc(-c2cn3cccnc3n2)cc1NC(=O)CC(C)C	.	.	.	.	.	.
O=C(C1CCN(C2CC(=O)N(c3cccc(Cl)c3)C2=O)CC1)N1CCCC1 (stereo unspecified)	.	.	.	468.5	.	.
SMILES	BoNT-A LC inh2	BoNT F protease	Anthrax LF prot	PfHsp40 rescue	Autofluor counter	MazF activator
CN=C1SC(CC(=O)Nc2ccc(N3CCOCC3)cc2)C(=O)N1C (stereo unspecified)	?	.	.	.	25216	.
O=C1NCCCCC1NS(=O)(=O)c1ccc(Cl)cc1 (stereo unspecified)	.	.	.	.	.	.
Clc1ccccc1Nc1c2c(nc3ncnn13)CCC2	.	.	.	.	21040	.
C#CCSc1nnc(-c2cccc3ccccc23)o1	.	.	.	.	16238	.
CCCS(=O)(=O)NC(=O)C1(C)CCN(C(=O)/C=C/c2ccccc2)C1 (stereo unspecified)	.	.	.	/	.	/
COc1ccccc1Nc1nnc(SCC(=O)N2CCCC2)s1	?	.	.	.	23377	.
CN1C(=O)C(=Cc2ccc(N3CCCCC3)o2)C(=O)N(C)C1=S	.	99.9	.	.	.	.
Cc1ccccc1-c1nc(CN2CCC(C(=O)NCCCN3CCCC3)CC2)c(C)o1	.	.	.	.	17690	.
CC(C)(C)NCCOCCOc1ccccc1-c1ccccc1	.	.	.	.	.	.
